PubChem BioAssay (NCATS)
Inconclusive results are not listed. Calls of active or inactive are those of the source. Calls come from the whole dose curve; as a rule, active = well fitted inhibition curve with a large enough effect; inconclusive = small, poorly fitted or top-dose-only effect; inactive = flat fitted curve, though single readings scatter.

How the values were obtained:
[1] = tested on: CRL-7250; test: Cytotoxic Profiling of Annotated Libraries Using Quantitative High-Throughput Screening (AID 1296008); settings: Five cell lines viability, CellTiter-Glo ATP luminescence, 48-72 h; max response: stronger effect = lower value; note: potency is the fitted concentration of half-maximal effect
Outline: (§1)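 Compounds were pin-transferred onto cells and incubated 48 or 72 hr at 37 degree Celsius, 95% humidity. CellTiter-Glo was added, plates sat 10 min at room temperature, then ATP-coupled luminescence was imaged as the viability read-out.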

[2] = tested on: HEK293; test: as above; settings: Five cell lines viability, CellTiter-Glo ATP luminescence, 48-72 h; max response: stronger effect = lower value
Outline: as §1

[3] = tested on: HaCat; test: as above; settings: Five cell lines viability, CellTiter-Glo ATP luminescence, 48-72 h; max response: stronger effect = lower value
Outline: as §1

[4] = tested on: NIH3T3; test: as above; settings: Five cell lines viability, CellTiter-Glo ATP luminescence, 48-72 h; max response: stronger effect = lower value
Outline: as §1

[5] = tested on: MCC-13; test: qHTS assay to identify novel small-molecules to repurpose for Merkel cell carcinoma treatment (AID 1296009); settings: MCC and control cell lines, CellTiter-Glo viability, 72 h; series mostly up to 46 µM
Outline: (§2)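 qHTS format: cells treated with library compounds in DMSO across 8 (NPC) or 11 (MIPE) concentrations. Readout after 72 hr at 37 degree celsius was CellTiter-Glo luminescence.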

[6] = tested on: MCC-26; test: as above; settings: MCC and control cell lines, CellTiter-Glo viability, 72 h; series mostly up to 46 µM
Outline: as §2

[7] = tested on: HACAT; test: as above; settings: MCC and control cell lines, CellTiter-Glo viability, 72 h; at 44.8 µM (top of the series) unless noted
Outline: as §2

[8] = tested on: HEK293T; test: as above; settings: MCC and control cell lines, CellTiter-Glo viability, 72 h; at 44.8 µM (top of the series) unless noted
Outline: as §2
% is set by controls: 0 for no effect and ±100 for the full control effect.
Note: nearly all actives have a fitted effect of over 60% in size.

CC(C)(C)C(O)/C=C/c1ccc2c(c1)OCO2 (stereo unspecified)
inactive: outcome [1] | max response [2] 0.172% | max response [3] -0.175% | max response [4] -4.85% | Potency [5] | Potency [6]

CC(=O)OCC(=O)Nc1cc(C#N)cc(NC(=O)COC(C)=O)c1Cl
inactive: outcome [1] | max response [2] -14.4% | max response [3] 0.636% | max response [4] -0.147% | Potency [5] | Potency [6]

CSCC[C@H](NC(=O)[C@H](Cc1c[nH]c2ccccc12)NC(=O)CCNC(=O)OC(C)(C)C)C(=O)N[C@@H](CC(=O)O)C(=O)N[C@@H](Cc1ccccc1)C(N)=O
inactive: max response [1] 0.728% | max response [2] 0.664% | max response [3] -2.67% | outcome [4] | Potency [5] | Potency [6]

Cc1ccc2c(Cl)cc(Cl)c(O)c2n1
inactive: max response [1] -1.98% | max response [2] -23.5% | max response [3] -10% | max response [4] 2.93% | Potency [5] | Potency [6]

Cc1onc(-c2c(Cl)cccc2Cl)c1C(=O)Cl
inactive: outcome [1] | max response [2] -4.58% | max response [3] -4.26% | max response [4] -2.46% | Potency [5] | Potency [6]

Cc1cc(=O)oc2cc(O[C@@H]3SC[C@@H](O)[C@H](O)[C@H]3O)ccc12
inactive: max response [1] -1.48% | max response [2] -8.77% | max response [3] 4.75% | outcome [4] | Potency [5] | Potency [6]

C=CCNc1nc(NCC=C)nc(N2CCN(C(c3ccc(F)cc3)c3ccc(F)cc3)CC2)n1
inactive: max response [1] -3.37% | max response [3] 2.53% | max response [4] -15.1% | Potency [5] | Potency [6]
active: Potency [2] 8.41 µM

Nc1c(NC/C=C\COc2cc(CN3CCCCC3)ccn2)c(=O)c1=O
inactive: max response [1] -21.7% | max response [2] -20.2% | max response [3] -11% | max response [4] 0.202% | Potency [5] | Potency [6]

O=[N+]([O-])c1cncn1CCN1CCOCC1
inactive: outcome [1] | max response [2] 3.5% | max response [3] -14.4% | max response [4] 2.27% | Potency [5] | Potency [6]

C#Cc1ccc(-c2ccccc2F)cc1
inactive: max response [1] -10.3% | max response [2] -8.83% | max response [3] 3.65% | outcome [4] | Potency [5] | Potency [6]

C/C(=N\O)[C@@H](C)NCC(C)(C)CN[C@H](C)/C(C)=N/O
inactive: outcome [1] | max response [2] -22.3% | max response [3] -13.6% | max response [4] -0.119% | Potency [5] | Potency [6]

O=C(CCCl)NCCc1ccccc1
inactive: outcome [1] | max response [2] -1.92% | max response [3] 0.301% | max response [4] -1.58% | Potency [5] | Potency [6]

CCOC(=O)Oc1ccc(CCNC(=O)[C@H](CCSC)NC(C)=O)cc1OC(=O)OCC
inactive: outcome [1] | max response [2] -13% | max response [3] -20.7% | outcome [4] | Potency [5] | Potency [6]

CCOC(=O)CN1CCCC1=O
inactive: max response [1] 1.6% | max response [2] -12.9% | max response [3] -7.15% | outcome [4] | Potency [5] | Potency [6]

CC1(C)O[C@@H]2C[C@H]3[C@@H]4C[C@H](F)C5=CC(=O)C=C[C@]5(C)[C@@]4(F)[C@@H](O)C[C@]3(C)[C@]2(C(=O)CO)O1
inactive: max response [1] -4.6% | max response [2] 1.46% | max response [3] 1.62% | max response [4] -12.6% | Potency [5] | Potency [6]

Nc1ccc(C(=O)OCC(O)CO)cc1 (stereo unspecified)
inactive: max response [1] -0.994% | max response [2] -11.2% | max response [3] -8.17% | max response [4] 2.44% | Potency [5] | Potency [6]

Cc1nc2n(c(=O)c1CCN1CCC(C(=O)c3ccc(F)cc3)CC1)CCS2
active: Potency [1] 9.44 µM | Potency [2] 8.41 µM
inactive: max response [3] 1.44% | max response [4] -4.75% | Potency [5] | Potency [6]

[O-][n+]1cccc(/C(Cl)=N/OC[C@@H](O)CN2CCCCC2)c1
inactive: max response [1] 4.98% | max response [2] -1.36% | max response [3] 2.38% | max response [4] 0.672% | Potency [5] | Potency [6]

COc1ccccc1OCC1CNC(=O)O1 (stereo unspecified)
inactive: max response [1] -7.57% | max response [2] 2.95% | max response [3] -20.6% | outcome [4] | Potency [5] | Potency [6]

Clc1ccc2c(c1)Nc1ccccc1S2
inactive: max response [1] -4.08% | max response [2] -6.16% | max response [3] -13.4% | outcome [4] | Potency [5] | Potency [6]

CC(=O)c1cc2ccccc2s1
inactive: max response [1] -0.976% | max response [2] -8.14% | max response [3] -0.924% | max response [4] 1.18% | Potency [5] | Potency [6]

CC(C)CCCC(C)NCCC(C)C (stereo unspecified)
inactive: max response [1] -5.37% | max response [2] -7.84% | max response [3] 3.37% | outcome [4] | Potency [5] | Potency [6]

CC1(C)O[C@@H]2C[C@H]3[C@@H]4CCC5=CC(=O)C=C[C@]5(C)[C@@]4(F)[C@@H](O)C[C@]3(C)[C@]2(C(=O)CO)O1
inactive: max response [1] -0.473% | max response [2] -6.9% | max response [3] -7.17% | max response [4] -1.75% | Potency [5] | Potency [6]

C/C(=C1\CCOC(=O)S1)N(C=O)Cc1cnc(C)nc1N
inactive: max response [1] -21.8% | max response [2] -12.5% | max response [3] 0.182% | max response [4] 0.237% | Potency [5] | Potency [6]

CO[C@]1(NC(=O)CSC(F)F)C(=O)N2C(C(=O)O)=C(CSc3nnnn3CCO)CO[C@H]21
inactive: max response [1] -1.31% | max response [2] -23.2% | max response [3] 4.33% | max response [4] 1.66% | Potency [5] | Potency [6]

CC(C)(Oc1ccc(Cl)cc1)C(=O)OCCCOC(=O)C(C)(C)Oc1ccc(Cl)cc1
inactive: max response [1] -5.16% | max response [2] -15.3% | max response [3] -1.93% | max response [4] 1.4% | Potency [5] | Potency [6]

O=C(O)C1CCC1
inactive: outcome [1] | max response [2] -2.16% | max response [3] 1.71% | max response [4] -4.19% | Potency [5] | Potency [6]

CCc1cccc2c(CCO)c[nH]c12
inactive: max response [1] -8.62% | max response [2] -6.21% | max response [3] 2.18% | max response [4] 1.36% | Potency [5] | Potency [6]

CCc1cc(S(=O)(=O)O)c2cc(C(C)C)cccc1-2
inactive: max response [1] 4.56% | max response [2] -0.992% | max response [3] 0.42% | max response [4] 1.41% | Potency [5] | Potency [6]

O=C(NN1CCCC1)NS(=O)(=O)c1ccc(Cl)cc1
inactive: max response [1] -14.3% | max response [2] 2.09% | max response [3] -45.6% | max response [4] 4.71% | Potency [5] | Potency [6]

Fc1ccc(C(c2ccc(F)cc2)N2CCNCC2)cc1
inactive: outcome [1] | max response [2] -6.69% | max response [3] -17.9% | max response [4] -2.81% | Potency [5] | Potency [6]

COC(=O)c1ccc(NC(C)=O)cc1OC
inactive: max response [1] -0.178% | max response [2] -0.683% | max response [3] -9.21% | max response [4] -16.1% | Potency [5] | Potency [6]

CC(=O)/C=C/C=C1/C2CCC(C2)C1(C)C (stereo unspecified)
inactive: max response [1] -8.75% | max response [2] -13.1% | max response [3] -7.21% | max response [4] -0.501% | Potency [5] | Potency [6]

CCC(=O)O[C@]1(C(=O)COC)[C@@H](C)C[C@H]2[C@@H]3CCC4=CC(=O)C=C[C@]4(C)C3(F)[C@@H](O)C[C@@]21C (stereo partly specified)
inactive: outcome [1] | max response [2] -13.2% | outcome [3] | outcome [7] | Potency [5] | Potency [6]

CCCCCN(CCCOC)C(=O)C(CCC(=O)O)NC(=O)c1ccc(Cl)c(Cl)c1 (stereo unspecified)
inactive: max response [1] -0.363% | max response [2] -5.64% | max response [4] -3.2% | Potency [5] | Potency [6]

CCCCCCCCCCCCCCCCCCN(C)C
inactive: max response [1] -11.6% | max response [2] -2.54% | max response [4] 0.657% | Potency [5] | Potency [6]

Cc1ccc(C(=O)C(=O)O)cc1C
inactive: max response [1] -7.54% | outcome [2] | max response [4] 2.73% | outcome [8] | Potency [5] | Potency [6]

C[C@@H]1C[C@H]2[C@@H]3CCC4=CC(=O)C=C[C@]4(C)[C@@]3(F)[C@@H](O)C[C@]2(C)[C@@]1(O)C(=O)COC(=O)c1ccncc1
inactive: max response [1] -11% | max response [2] -6.52% | max response [4] -6.36% | Potency [5] | Potency [6]

CC1c2ccccc2CN1NC(=O)c1ccc(Cl)c(S(N)(=O)=O)c1 (stereo unspecified)
inactive: max response [1] -8.72% | max response [2] -4.92% | max response [3] 0.897% | max response [4] 2.57% | Potency [5] | Potency [6]
